# Assays:
# Experiment in all cases: thermal shift delta Tm vs DMSO control; higher = stronger stabilization (binding)
# Conditions in all cases: 12.5 µM; protein concentration 2 µM
# [1] = tested on: LOC_OS01G01410-cb001
# How it was run: (§1)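 Heating from 25°C to 95°C at 0.05°C/s, fluorescence was recorded for 19.5 μl wells of 2 μM E. coli-expressed, purified rice kinase domain in 100 mM potassium phosphate pH 7.5, 150 mM NaCl, 10% glycerol and 5 × SYPRO Orange with compound in DMSO. Boltzmann fits gave melting temperatures for this differential scanning fluorimetry assay. The shift reported is the mean of three replicates against the DMSO-only protein.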
# [2] = tested on: LOC_OS01G02750-cb003
# How it was run: as §1
# [3] = tested on: LOC_OS01G10900-cb004
# How it was run: as §1
# [4] = tested on: LOC_OS01G13800-cb001
# How it was run: as §1
# [5] = tested on: LOC_OS01G14860-cb001
# How it was run: as §1
# [6] = tested on: LOC_OS01G21960-cb002
# How it was run: as §1
# [7] = tested on: LOC_OS01G39600-cb002
# How it was run: as §1
# [8] = tested on: LOC_OS01G48390-cb002
# How it was run: as §1
# [9] = tested on: LOC_OS01G51400-cb002
# How it was run: as §1
# [10] = tested on: T1, LOC_OS01G52050-cb004
# T1 sequence (whole entry): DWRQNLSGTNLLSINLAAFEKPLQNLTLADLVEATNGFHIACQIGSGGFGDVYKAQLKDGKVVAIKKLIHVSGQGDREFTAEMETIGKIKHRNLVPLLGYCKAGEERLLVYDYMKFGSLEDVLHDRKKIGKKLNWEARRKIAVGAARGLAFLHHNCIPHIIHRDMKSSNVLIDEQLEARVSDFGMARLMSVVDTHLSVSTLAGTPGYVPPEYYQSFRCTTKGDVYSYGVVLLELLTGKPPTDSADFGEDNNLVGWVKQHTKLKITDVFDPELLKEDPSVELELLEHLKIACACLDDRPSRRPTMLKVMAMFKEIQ
# How it was run: as §1
# [11] = tested on: LOC_OS01G57100-cb003
# How it was run: as §1
# [12] = tested on: LOC_OS01G60330-cb001
# How it was run: as §1
# [13] = tested on: LOC_OS01G60700-cb002
# How it was run: as §1
# [14] = tested on: LOC_OS01G63280-cb003
# How it was run: as §1
# [15] = tested on: LOC_OS01G67340-cb003
# How it was run: as §1
# [16] = tested on: LOC_OS01G70970-cb002
# How it was run: as §1
# [17] = tested on: LOC_OS02G07810-cb001
# How it was run: as §1
# [18] = tested on: LOC_OS02G08530-cb003
# How it was run: as §1
# [19] = tested on: LOC_OS02G14120-cb001
# How it was run: as §1
# [20] = tested on: LOC_OS02G17970-cb001
# How it was run: as §1
# 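Also: purified Escherichia coli-expressed rice kinase domain construct.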
Structure (SMILES),thermal shift delta Tm [1] [°C],thermal shift delta Tm [2] [°C],thermal shift delta Tm [3] [°C],thermal shift delta Tm [4] [°C],thermal shift delta Tm [5] [°C],thermal shift delta Tm [6] [°C],thermal shift delta Tm [7] [°C],thermal shift delta Tm [8] [°C],thermal shift delta Tm [9] [°C],thermal shift delta Tm [10] [°C],thermal shift delta Tm [11] [°C],thermal shift delta Tm [12] [°C],thermal shift delta Tm [13] [°C],thermal shift delta Tm [14] [°C],thermal shift delta Tm [15] [°C],thermal shift delta Tm [16] [°C],thermal shift delta Tm [17] [°C],thermal shift delta Tm [18] [°C],thermal shift delta Tm [19] [°C],thermal shift delta Tm [20] [°C]
N#Cc1c(Oc2ccc(F)c(NC(=O)Cc3cccc(C(F)(F)F)c3)c2)ccc2nc(NC(=O)C3CC3)sc12,1,2.13,0.14,0.81,0.57,1.14,0.16,1.04,1.02,0.32,2.29,1.23,1.86,0.73,0.52,0.34,0.79,0.98,0.68,0.88
CNC(=O)c1cc(Oc2ccc(NC(=O)Nc3ccc(Cl)c(C(F)(F)F)c3)c(F)c2)ccn1 [Regorafenib (BAY 73-4506)],2.09,0.82,0.16,0.79,2.04,0.87,0.21,0.48,0.2,0.67,0.31,0.62,0.77,1.71,-0.62,0.36,0.73,0.93,-0.11,0.55
c1cc(-c2cnn3cc(-c4ccc(OCCN5CCCCC5)cc4)cnc23)ccn1 [Dorsomorphin 2HCl],4.71,10.2,8.66,0.11,2.59,3,7.6,5.88,0.21,6.74,-0.53,4.55,0.2,1.5,6.09,8.77,0.33,2.18,8.01,-0.02
N#Cc1c(NC(=O)c2cccc3ccccc23)sc2c1CCCC2 [JNK Inhibitor IX],0.03,1.54,0.06,0.52,-0.15,0.78,-0.09,-0.06,0.19,-0.13,1.35,1.18,0.63,-0.18,0.34,0,0.12,0.47,-0.31,0.76
COc1cc2ccc(=O)oc2cc1O [Scopoletin],-0.07,0.35,0.25,-0.08,0.39,0.11,-0.27,-0.08,0.18,0.81,0.91,0.02,-0.06,-0.04,-0.05,0.41,-1.02,0.39,0.77,1.18
Cc1nc(-c2cn3c(n2)-c2ccc(-c4cnn(C(C)(C)C(N)=O)c4)cc2OCC3)n(C(C)C)n1 [Taselisib (GDC 0032)],2.11,-0.1,0.24,0.32,-0.05,0.03,-0.05,0.45,0.03,0.13,0.43,0.33,0.46,0.16,0.07,0.23,0.07,0.84,0.27,0.09
CCCCCCCCCC(=O)CC(O)S(=O)(=O)O (stereo not given) [Sodium Houttuyfonate],0.56,-0.18,3.08,0.69,0.44,0.8,-0.35,0.2,0.12,0.07,1.15,0.04,0.03,0.07,0.28,0.09,0.29,0.25,-0.08,1.73

# — the supplement of paper PMC9694430
